{"source": "PubChem BioAssay AID463229", "about": "(Broad Institute, 2010)", "note": "Among all 2,300 compounds or so, about 2,100 (91%) were called active.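 Rule for the calls: active = compounds raising the signal whose fitted half-maximal concentration is at or below their top tested dose (cut at about 25 µM in these data); inconclusive = flat fit at 30 to 70% activity, or a poor fit; inactive = the rest.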 So high a share suggests a set chosen from earlier hits. Not all results are given here. Results with a measured potency or affinity are listed apart.", "data": [{"assay": "ATP level change in INS-1E without cytokines, dose response, counter-screen for beta-cell apoptosis protection project, INS-1E rat cells, ATP luminescence, cherry pick (AID 463229)", "conditions": "INS-1E rat beta cells, no cytokines, CellTiter-Glo ATP, 48 h; series mostly up to 26 µM", "values": [{"smiles": "COc1ccc(C2=Nn3c(nnc3-c3ccccc3Cl)SC2)cc1OC1CCCC1", "outcome": "inactive"}, {"smiles": "CCn1c(SCC(=O)Nc2ccc(OC)cc2)nc2nc3c(cc2c1=O)CCCC3", "outcome": "inactive"}, {"smiles": "Cc1cccnc1CCNCc1c(C(=O)N2C[C@@H](C)O[C@@H](C)C2)nc2ccc(Cl)cn12", "outcome": "inactive"}, {"smiles": "Cc1ccccc1Oc1nc(-c2ccccn2)nc2ccccc12", "outcome": "inactive"}, {"smiles": "COc1cc2c(cc1OC)C(NC(=O)C(F)(F)F)CNC2=O", "note": "(configuration not stated)", "outcome": "inactive"}, {"smiles": "Cc1cccc(C2(c3cccc(C)c3)OC(=O)c3ccccc32)c1", "outcome": "inactive"}, {"smiles": "O=C(CN1C(=O)c2ccccc2S1(=O)=O)c1ccc(F)cc1", "outcome": "inactive"}, {"smiles": "CCCCn1cnc2c(c(-c3ccccc3)c(-c3ccccc3)n2Cc2ccco2)c1=N", "outcome": "inactive"}, {"smiles": "O=c1c2c3c(sc2n(CCN2CCCCC2)c(=O)n1Cc1ccco1)CCCCC3", "outcome": "inactive"}, {"smiles": "Cc1cc(C(=O)c2ccc3ccccc3c2)c(C)o1", "outcome": "inactive"}, {"smiles": "C=CCc1c(C)nc(C)nc1N/N=C/c1ccc(N(C)C)cc1", "outcome": "inactive"}, {"smiles": "Cc1cc(N2CCOCC2)nc(N)n1", "outcome": "inactive"}, {"smiles": "COc1ccccc1NCC(=O)N1CCN(S(=O)(=O)c2ccccc2)CC1", "outcome": "inactive"}, {"smiles": "Cc1ccc(NC(=O)C(C)Sc2nnc(C)n2C2CC2)cc1S(=O)(=O)N1CCOCC1", "note": "(configuration not stated)", "outcome": "inactive"}, {"smiles": "CNc1nc(N)c([N+](=O)[O-])c(Nc2cccc(F)c2)n1", "outcome": "inactive"}, {"smiles": "Cc1cccc(CNc2ccc(S(=O)(=O)N3CCCCC3)cc2)c1", "outcome": "inactive"}, {"smiles": "O=C(N/N=C/c1cccnc1)c1ccccc1NS(=O)(=O)c1cccs1", "outcome": "inactive"}, {"smiles": "O=C(c1cccc(Cl)c1)c1nn(-c2ccccc2)c(=O)cc1C(F)(F)F", "outcome": "inactive"}, {"smiles": "O=[N+]([O-])/C=C/c1cn(Cc2ccc(F)cc2)c2ccccc12", "outcome": "inactive"}, {"smiles": "Cc1csc2nc(NC(=O)c3ccccc3)sc(=O)c12", "outcome": "inactive"}, {"smiles": "CCOc1ccc(N(C)S(=O)(=O)c2ccc(C)c(C(=O)OCC(=O)c3c[nH]c4ccccc34)c2)cc1", "outcome": "inactive"}, {"smiles": "Cc1cc(C)c(OCC(O)CNC(C)(C)C)c(C)c1", "note": "(configuration not stated)", "outcome": "inactive"}, {"smiles": "OC(CNC1CCCCC1)COCCOc1ccc(Br)cc1", "note": "(configuration not stated)", "outcome": "inactive"}, {"smiles": "CC(C)(C)OC(=O)N1CCC(CNC(=O)c2cccs2)CC1", "outcome": "inactive"}, {"smiles": "COc1ccc(-c2ccnc(SCC(=O)N3CCN(c4ccccc4)CC3)n2)cc1", "outcome": "inactive"}, {"smiles": "O=C(NCc1nc2ccccc2[nH]1)C1=C[C@@H](C2CCCCC2)C[C@@H](OCc2ccc(CO)cc2)O1", "outcome": "inactive"}, {"smiles": "CCOC(=O)C1=C(CCc2ccccc2)NC(=O)NC1c1ccc2ccccc2c1", "note": "(configuration not stated)", "outcome": "inactive"}, {"smiles": "CCCOC(=O)/C(C(N)=NCc1ccccc1)=C(\\O)OCCC", "outcome": "inactive"}, {"smiles": "c1cc(-c2noc(CC3CCCCC3)n2)ccn1", "outcome": "inactive"}, {"smiles": "COc1ccccc1/C=N/OCc1cc(C(C)=O)ccc1OC", "outcome": "inactive"}, {"smiles": "CCCC(=O)N(CCN(C(=O)CCC)c1ccccc1)c1ccccc1", "outcome": "inactive"}, {"smiles": "NC(=O)c1ccccc1OC1CCC1", "outcome": "inactive"}, {"smiles": "CN(C)c1ccc(/C=C(\\C#N)C(=O)OCC(=O)N(C)C2CCS(=O)(=O)C2)cc1", "note": "(configuration not stated)", "outcome": "inactive"}, {"smiles": "COc1ccc(/C=C/C(=O)c2ccncc2)c2ccccc12", "outcome": "inactive"}, {"smiles": "COc1cc(CNCCO)cc(Cl)c1OCc1ccc(Cl)cc1Cl", "outcome": "inactive"}, {"smiles": "Cc1ccc(NC(=O)NCC2CCN(Cc3cccc(Cl)c3)CC2)cc1Cl", "outcome": "inactive"}, {"smiles": "CCc1ccc(-n2c(C)cc(/C=N/NC(=O)c3ccncc3)c2C)cc1", "outcome": "inactive"}, {"smiles": "Cc1cc(C)nc(-n2nc(C)cc2Nc2ccccc2)n1", "outcome": "inactive"}, {"smiles": "CC1=CC(C)(C)N(C(=O)CSc2nnc(-c3ccc(C)cc3)o2)c2ccc(C)cc21", "outcome": "inactive"}, {"smiles": "CCOC(=O)C(=Cc1ccc(Br)cc1)C(=O)OCC", "outcome": "inactive"}, {"smiles": "O=[N+]([O-])c1ccc(N2CCN(CCOc3nonc3-c3ccccc3)CC2)c(Cl)c1", "outcome": "inactive"}, {"smiles": "Cc1ccccc1OC1C(=O)N(Cc2ccc3c(c2)OCO3)C1c1sccc1C", "note": "(configuration not stated)", "outcome": "inactive"}, {"smiles": "CC(Sc1nnc2c(n1)[nH]c1ccccc12)C(=O)N(C)C1CCCCC1", "note": "(configuration not stated)", "outcome": "inactive"}, {"smiles": "CCCC1(c2ccccc2)NC(=O)N(CC(=O)Nc2cc(C)ccc2OC)C1=O", "note": "(configuration not stated)", "outcome": "inactive"}, {"smiles": "O=[N+]([O-])c1ccc(-n2cnc3ccccc32)c([N+](=O)[O-])c1", "outcome": "inactive"}, {"smiles": "CCS(=O)(=O)c1ncc(Cl)c(C(=O)Nc2ccccc2OC)n1", "outcome": "inactive"}, {"smiles": "Cc1ccc(OCc2cc(C(=O)N(C)Cc3cc(C4CC4)n[nH]3)no2)cc1C", "outcome": "inactive"}, {"smiles": "COCCCNC(=S)N/N=C/c1cccc(OC)c1O", "outcome": "inactive"}, {"smiles": "O=C(Nc1ccc(F)cc1F)N1CCCN(CCOc2ccccc2)CC1", "outcome": "inactive"}, {"smiles": "CC(=O)Nc1ccc(S(=O)(=O)N2c3ccccc3NC(=O)CC2C)c(Cl)c1", "note": "(configuration not stated)", "outcome": "inactive"}, {"smiles": "Cc1cccc(NC(=O)Cn2c(/C=C/c3ccccc3)nc3ccccc32)c1", "outcome": "inactive"}, {"smiles": "O=C(Oc1cccc2cccnc12)c1cccc(N2C(=O)C3C4CCC(C4)C3C2=O)c1", "note": "(configuration not stated)", "outcome": "inactive"}, {"smiles": "O=c1c(Cl)c(Cl)cnn1Cc1ccc(F)cc1", "outcome": "inactive"}, {"smiles": "O=C(Cn1ncc(Cl)c(Cl)c1=O)c1ccc2c(c1)OCCO2", "outcome": "inactive"}, {"smiles": "Cc1ccc2ccc3ccc(C)nc3c2n1", "outcome": "inactive"}, {"smiles": "CCOCCCNC(=O)c1c[nH]c2cc(OC)ccc2c1=O", "outcome": "inactive"}, {"smiles": "COc1ccc(C(=O)CSc2n[nH]c(=O)n2Cc2ccco2)cc1", "outcome": "inactive"}, {"smiles": "CCOc1ccc(OCC)c(S(=O)(=O)NCCOC23CC4CC(CC(C4)C2)C3)c1", "outcome": "inactive"}, {"smiles": "C=CCN(CC=C)CC(O)Cn1c2ccccc2c2ccccc21", "note": "(configuration not stated)", "outcome": "inactive"}, {"smiles": "O=C(NCc1ccccn1)c1cc(-c2ccc(Cl)cc2)oc1C(F)(F)F", "outcome": "inactive"}, {"smiles": "CCN(CC(=O)Nc1ccc(NC(C)=O)cc1)C(=O)CCCOc1ccc(C(C)(C)C)cc1", "outcome": "inactive"}, {"smiles": "CC(=O)Oc1ccc(N(C(C)=O)S(=O)(=O)c2cccs2)c2ccccc12", "outcome": "inactive"}, {"smiles": "Cc1ccc(O)c(CNc2cccc3cccnc23)c1", "outcome": "inactive"}, {"smiles": "Cc1nc(C(F)(F)F)c(C(=O)N/N=C(\\N)c2ccccn2)s1", "outcome": "inactive"}, {"smiles": "COc1ccc(/C=C/C(=O)NC(=S)Nc2ccccc2C(=O)NC2CCCCC2)cc1", "outcome": "inactive"}, {"smiles": "O=C1CSC(c2ccccc2F)N1", "note": "(configuration not stated)", "outcome": "inactive"}, {"smiles": "CC(=O)c1c(C)[nH]c(C(=O)CN2CCN(S(=O)(=O)c3ccccc3)CC2)c1C", "outcome": "inactive"}, {"smiles": "CCOc1ccc(-n2c(=O)[nH]cc(C(=O)Nc3ccc(OC)c(OC)c3)c2=O)cc1", "outcome": "inactive"}, {"smiles": "CCCOc1ccc(C(=O)C(CN2CCOCC2)c2ccccc2)cc1", "note": "(configuration not stated)", "outcome": "inactive"}, {"smiles": "CC(NC(=O)C1CCC(C(=O)NC(C)c2ccccc2)CC1)c1ccccc1", "note": "(configuration not stated)", "outcome": "inactive"}, {"smiles": "CC(=O)c1ccccc1OCCOCCOc1ccccc1C(C)=O", "outcome": "inactive"}, {"smiles": "Cc1cc(C)c2c(C)[nH]nc2n1", "outcome": "inactive"}, {"smiles": "O=C(c1ccccc1)C(CCC(CN1CCOCC1)C(=O)c1ccccc1)CN1CCOCC1", "note": "(configuration not stated)", "outcome": "inactive"}, {"smiles": "CC(=O)SC1CC(=O)N(c2c(C)cccc2C)C1=O", "note": "(configuration not stated)", "outcome": "inactive"}, {"smiles": "COc1ccccc1/C=N\\Nc1cc(C)nc(-n2nc(C)cc2C)n1", "outcome": "inactive"}, {"smiles": "O=C(Nc1ccc(Nc2ccncc2)cc1)c1ccc(Nc2ccnc3ccc([N+](=O)[O-])cc23)cc1[N+](=O)[O-]", "outcome": "inactive"}, {"smiles": "O=c1c(Cl)c2oc3ccccc3nc-2c2ccccc12", "outcome": "inactive"}, {"smiles": "CCN(CC)c1ccc(N=C2C(=O)Nc3ccccc32)cc1", "outcome": "inactive"}, {"smiles": "O=C1CSC(c2cccnc2)N1CC1CC1", "note": "(configuration not stated)", "outcome": "inactive"}, {"smiles": "Cc1ccccc1NC(=S)Nc1cccc2cnccc12", "outcome": "inactive"}, {"smiles": "COc1ncnc(OC)c1S(=O)(=O)Nc1ccc(C(F)(F)F)cc1", "outcome": "inactive"}, {"smiles": "Cc1ccccc1Cn1ccc(=NCc2ccccc2)cc1", "outcome": "inactive"}, {"smiles": "Cc1ccc(S(=O)(=O)N2CCCCC2c2cccnc2)c(C)c1C", "note": "(configuration not stated)", "outcome": "inactive"}, {"smiles": "Cc1ccc(Oc2nc(-c3ccccn3)nc3ccccc23)cc1", "outcome": "inactive"}, {"smiles": "Nc1ccc(N2CCCCC2)cc1N1CCCCC1", "outcome": "inactive"}, {"smiles": "CC(=O)Oc1c(Cl)cc(N(C(C)=O)S(=O)(=O)c2ccccc2)c2ccccc12", "outcome": "inactive"}, {"smiles": "O=C(COC(=O)Cn1cnc2ccccc2c1=O)Nc1ccc2c(c1)OCO2", "outcome": "inactive"}, {"smiles": "CC(C)OCCCNC(=S)N1CCC(C(=O)c2ccc(Cl)cc2)CC1", "outcome": "inactive"}, {"smiles": "CC(C)(C)n1[nH]c2c3c(ccc2c1=O)C(=O)c1ccccc1C3=O", "outcome": "inactive"}, {"smiles": "CCCCC[n+]1ccn(C2=C([O-])c3ccccc3C(=O)/C2=N\\S(=O)(=O)c2ccccc2)c1", "outcome": "inactive"}, {"smiles": "CCCCN(C)CCNC(=O)c1cc2c(-c3ccccc3F)nn(C)c2s1", "outcome": "inactive"}, {"smiles": "CC(C(c1cccs1)c1c(N)n(C)c(=O)n(C)c1=O)[N+](=O)[O-]", "note": "(configuration not stated)", "outcome": "inactive"}]}]}
